# A selection: hits, their analogues and other compounds. The true share with any hit is near 7.3%.
# SNCA expr inh: SNCA gene expression inhibition; AID 1671194; HEK-293 SNCA-luciferase knock-in, luminescence, 24 h; 140,000 tested, 0.17% active; Potency, µM (series often up to 57.2 µM), inactives show top-dose activity change, negative = inhibition, most hits filed as inhibitors;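 also: potency is read from the fitted curve at half-maximal effect; plate controls were DMSO cells for no effect and cell-free wells for full effect; nearly all actives have a fitted effect of over 45% in size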
# HEK293 viab: cell viability loss counter-screen; 150,000 tested, 0.12% active; HEK-293-SNCA-luc viability, GF-AFC fluorescence, 24 h; Potency, µM (highest dose often 57.1 µM), inactives show at the highest dose activity change, negative = cytotoxicity, hits mostly cytotoxic;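 also: potency is read from the fitted curve at half-maximal effect; 0% = DMSO-treated cells and -100% = medium-only wells without cells; nearly all actives have a fitted effect of over 30% in size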
#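 Cytotoxicity counterscreen: after 24 h compound treatment of genome-edited SNCA-luciferase HEK-293 cells, live-cell protease substrate GF-AFC read by fluorescence after 30 min; activity scaled between DMSO (0%) and medium-only (-100%), curves Hill-fitted.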
# IP6K1 inh: blocks human inositol hexakisphosphate kinase 1; Q92551; IP6K1 kinase, ADP-Glo luminescence, 2 h; active compounds read low; activity change, % (series mostly up to about 58 µM); 140,000 tested, 0.81% active; AID 1645851; in the data active = activity change below about -25%
# Target sequence (Q92551 whole entry, looked up): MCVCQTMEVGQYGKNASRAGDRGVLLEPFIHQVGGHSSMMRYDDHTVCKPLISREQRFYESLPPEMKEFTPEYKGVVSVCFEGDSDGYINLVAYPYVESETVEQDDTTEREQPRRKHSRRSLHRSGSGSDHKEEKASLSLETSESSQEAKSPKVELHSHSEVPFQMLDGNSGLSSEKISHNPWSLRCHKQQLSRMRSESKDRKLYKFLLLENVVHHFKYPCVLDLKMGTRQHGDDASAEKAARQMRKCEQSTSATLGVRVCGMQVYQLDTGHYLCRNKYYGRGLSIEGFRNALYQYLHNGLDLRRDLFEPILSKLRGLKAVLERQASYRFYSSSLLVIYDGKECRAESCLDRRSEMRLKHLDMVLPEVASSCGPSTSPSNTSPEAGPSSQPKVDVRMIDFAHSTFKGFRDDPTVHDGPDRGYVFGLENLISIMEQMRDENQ
#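 ADP-Glo luminescence measures ADP made by human IP6K1 during a 2 h RT reaction with ATP/IP6 (mix at 1.3 mM/130 uM); top library doses 57.5 and 19.1 uM final.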
# FLuc inh: Photinus pyralis luciferase inhibition | Potency, µM (top dose mostly 115 µM), most hits filed as inhibitors | P08659 | purified P. pyralis luciferase, luminescence, biochemical | 76,000 tested, 2.5% active | AID 1347043; also: potency is read from the fitted curve at half-maximal effect; nearly all actives have a fitted effect of over 65% in size
#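 Cell-free enzyme assay, 10nM P. pyralis luciferase, luciferin and ATP each at 10uM. Inhibition profiled over a 6-point titration, read as luminescence.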
# HEK cytotox: HEK 293 cell cytotoxicity | HEK 293 viability, ATP luminescence (CellTiter-Glo), 48-72 h | Potency, µM (highest dose often 115 µM), for the others: at the top dose activity change, negative = cytotoxicity, hits mostly inhibitors | 94,000 tested, 6.6% active | AID 1345083; also: potency is read from the fitted curve at half-maximal effect; nearly all actives have a fitted effect of over 60% in size
#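 Cytotoxicity was scored by loss of ATP-coupled luminescence (CellTiter-Glo) in HEK 293 cells. Compound treatment ran 48 or 72 hr at 37 degree Celsius, 5% CO2, 95% humidity.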
# NIH3T3 tox: NIH 3T3 cell cytotoxicity. NIH 3T3 viability, CellTiter-Glo ATP luminescence, 48-72 h. Potency, µM (titrated, usually from 96.7 µM), inactives show top-dose activity change, negative = cytotoxicity, usual class: inhibitors. 94,000 tested, 4.3% active; also: potency is read from the fitted curve at half-maximal effect; nearly all actives have a fitted effect of over 55% in size
#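 ATP-dependent luminescence (CellTiter-Glo) served as the viability signal for NIH 3T3 cells treated with compound for 48 or 72 hr at 37 °C.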
# An asterisk follows results filed as active; i = inactive; ? = inconclusive; . = no result given; ! = not confirmed by another sample; [ ] = remark or other dose. Unless noted, calls follow the shape of the dose curve; as a rule, active = well fitted curve in the direction sought with a large enough effect; inconclusive = small, poorly fitted or top-dose-only effect, or another doubt; inactive = no such curve, though single readings can be large; an effect the other way counts as inactive or inconclusive. Unless noted, % is scaled to controls: 0 for no effect and ±100 for the full control effect.
SMILES,SNCA expr inh,HEK293 viab,IP6K1 inh,FLuc inh,HEK cytotox,NIH3T3 tox
O=C(c1ccc2cc[nH]c2c1)N1CCC(N2CC(OCC3CC3)C23CCCCC3)CC1 (centres undefined),-1.6%,-14.1%,2.5,i,50.1µM*,?
O=C(Nc1cccc(C(F)(F)F)c1)O[C@@H]1CO[C@H]2[C@@H]1OC[C@@H]2NC(=S)Nc1ccc(Cl)cc1,?,-8.8%,-1.7,i,44.7µM*,?
CCn1cc(CN(C)C(=O)CN2C(=O)C3(CCCCC3)C2c2ccccc2)c(C)n1 (centres undefined),19.6%,8.9%,-2.4,.,-20.8%,-17.2%
COc1cccc(N2C(=O)N[C@@H]3CCN(C(=O)c4cccs4)[C@@H]3C2=O)c1,-13.7%[87.6 µM],-1.3%[87.6 µM],4.2,i,-1.2%[172 µM],-11.6%[174 µM]
c1ccc(CCCN2CC[C@H](c3nc4ccccc4[nH]3)C2)cc1,62.0%[87.6 µM],-6.0%[87.6 µM],13.3,?,?,?
Cc1noc(C)c1[S+](=O)([O-])N1CCC2(CCN(Cc3cccs3)c3ccccc3O2)CC1,47.1%,-6.0%,-12.6,i,?,?
CCC(C)NC(=O)c1cc(-c2ccccc2C(F)(F)F)nc2c1cnn2C (centres undefined),.,.,-2.8,.,?,?
C=CC(=O)Nc1cccc(Oc2nc(Nc3ccc(N4CCN(C)CC4)cc3)ncc2Cl)c1,8.5%,2.99µM*!,37.1,.,.,.
O=C(c1ccoc1)N1CCCC(n2cc(-c3nc(-c4ccccc4)no3)nn2)C1 (centres undefined),18.2%,-7.3%,18.2,?,50.1µM*,?
CSc1ccc(-c2cccc(CN3CCC(N[S+](=O)([O-])c4ccccc4)CC3)c2)cc1,.,.,-20.6,.,28.2µM*,15.8µM*
COc1cc(OC)cc(C(=O)Nc2ccc3c(c2)CN(Cc2ccccc2)C(=O)C(C)O3)c1 (centres undefined),-8.4%,-9.0%,15.2,i,?,?
O=C(c1nnc(COc2cc(F)cc(F)c2)n1-c1ccccc1)N1CCC[C@@H]1c1nc2ccccc2[nH]1,?,-13.1%,0.5,i,?,31.6µM*
O=C(NC1CCCN(c2cc(-c3ccc(F)cc3)[nH]n2)C1)c1ccncc1 (centres undefined),-17.0%,-3.5%,2.8,39.8µM*,?,-6.2%
COc1ccc(-c2cc(C(=O)N3CCN(Cc4ccccc4)CC3)c3cnn(C)c3n2)cc1,.,.,-17.1,.,35.5µM*,?
CC1=C[C@@H](CN2CCOCC2)[C@H](C(C)C)C[C@H]1Cc1nnc(-c2ccccc2F)o1,-23.4%[87.6 µM],?,7.5,i,89.1µM*,?
c1coc(-c2nc3ccccn3c2Nc2ccc3c(c2)OCCO3)c1,92.1%,-24.9%,-10.3,.,.,.
Cc1sc2ccn(Cc3ccc(F)cc3)c(=O)c2c1C(=O)NCCCN1CCOCC1,11.2%,-1.1%,18.1,i,?,-5.1%
CCOC(=O)N1CCN(Cc2nc3cc(NC(=O)c4ccccc4OC)ccc3n2C(C)C)CC1,37.7%,-15.2%,-57.2*,.,.,.
COc1ccccc1-c1ccc(CN2CCCCC2C(=O)NC2CC2)cc1 (centres undefined),.,.,22.6,.,39.8µM*,?
O=C(c1ccc(F)cc1)N1CCCC(n2cc(-c3nc(-c4ccccc4)no3)nn2)C1 (centres undefined),?,?,2.9,?,?,?
COc1cccc(CN2CCNc3cnc(-c4ccccc4)cc3C2)c1,13.6%[87.6 µM],-8.0%[87.6 µM],-14.1,i,89.1µM*,?
c1c(CC2CCCCC2)nnn1[C@H]1CO[C@H]2[C@@H]1OC[C@@H]2NCC1CCCCC1,-15.0%[87.6 µM],-28.9%[87.6 µM],-16.1,i,?,?
CC1=C[C@@H](CNC(=O)C2CCCCC2)[C@H](C(C)C)C[C@H]1Cc1nc2ccccc2n1C,?,?,9.2,i,31.6µM*,31.6µM*
O=C1N[C@@H]2CCN(C(=O)COc3ccccc3)[C@@H]2C(=O)N1c1ccc(Oc2ccccc2)cc1,-9.6%,6.2%,13.0,i,3.8%,?
O=C(NCCc1ccccc1F)c1cc(Br)cn2ccnc12,164.3%,-8.6%,-14.8,15.8µM*,?,?
COc1ccc(C(=O)NC2CCN(Cc3cccc(-c4cccc(C)c4)c3)CC2)cc1,?,-17.3%,-10.4,.,35.5µM*,?
COc1ccc(NC(=O)Cc2c[nH]c3ncc(-c4ccccc4)cc23)cc1,1.7%[87.6 µM],-11.4%[87.6 µM],-8.3,i,-16.4%[172 µM],?

# Compound activity deposited in PubChem by National Center for Advancing Translational Sciences (NCATS).
